Reference: PubChem BioAssay (EPA / NIEHS)
Several values for one entry are separate records, joined by “and”; a condition that tells them apart may be missing. Equal entries are not always repeated. Records with an inconclusive call do not appear. More than one record can exist for a structure, and the calls need not agree. Activity calls are given as the source filed them. The calls were made as follows, unless noted: active = hit-call score of the fitted dose curve at least 0.9, where 1 is the maximum; inactive = score below 0.9.

Assay: CCTE_Mundy_HCI_Cortical_Synap_Neur_Matur_NeuriteSpotCountPerNeuron: CCTE's Synaptogenesis and Neurite Maturation Assay in rat cortical cells for Neurite Spot Count per Neuron Count, Mundy Lab (AID 2284215)
Conditions: not given
In short: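 Developing rat cortical neurons, with glia suppressed by AraC, are exposed to chemicals from DIV 7 to DIV 12. Automated fluorescence imaging of MAP2-labelled neurites and synaptophysin puncta yields a count per neuron, normalised against DMSO wells.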

Row | Structure (SMILES) | outcome | AC50
1 | CC1=C(/C=C/C(C)=C/C=C/C(C)=C/C(=O)O)C(C)(C)CCC1 | inactive | 
2 | CN1CCC[C@H]1c1cccnc1 | inactive | 
3 | CC#C[C@]1(O)CC[C@H]2[C@@H]3CCC4=CC(=O)CCC4=C3[C@@H](c3ccc(N(C)C)cc3)C[C@@]21C |  | 13.3 µM (active) and 25.5 µM (active)

Assay: TAMU_PeakParms_SingleDonor1434_Chronotropy: Texas A&M University (TAMU) 1.5-hr Human Induced Pluripotent Stem Cell (iPSC)-derived Cardiomyocytes Calcium (Ca+2) Flux Assay for Cardiotoxicity: Chronotropy (changes in peak frequency) (AID 2284217)
Conditions: actives raise or lower the signal
In short: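 Beat frequency of single-donor iPSC cardiomyocytes was recorded through a calcium-sensitive dye 1.5 hours after exposure to four concentrations up to 100 uM. An EC05 point of departure was derived.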

Row | Structure (SMILES) | outcome | AC50
4 | c1ccc2c(c1)ccc1ccccc12 | inactive | 
5 | CC#C[C@]1(O)CC[C@H]2[C@@H]3CCC4=CC(=O)CCC4=C3[C@@H](c3ccc(N(C)C)cc3)C[C@@]21C |  | 0.216 µM (active)
6 | c1ccc2c(c1)Cc1ccccc1-2 |  | 50 µM (active)
7 | c1ccc2cc3c(ccc4ccccc43)cc2c1 | inactive | 

Assay: CCTE_Mundy_HCI_Cortical_Synap_Neur_Matur_SynapseCount: CCTE's Synaptogenesis and Neurite Maturation Assay in rat cortical cells for Synapse Count, Mundy Lab (AID 2284218)
Conditions: not given
In short: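 Primary rat cortical culture; AraC DIV 5 to arrest glia; compound + media change DIV 7; terminated DIV 12. PFA/Hoechst fix, anti-MAP2 + anti-synaptophysin immunostain; HCI synapse count/neuron; DMSO = baseline.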

Row | Structure (SMILES) | outcome | AC50
8 | CC1=C(/C=C/C(C)=C/C=C/C(C)=C/C(=O)O)C(C)(C)CCC1 | inactive | 
9 | CN1CCC[C@H]1c1cccnc1 | inactive | 
10 | CC#C[C@]1(O)CC[C@H]2[C@@H]3CCC4=CC(=O)CCC4=C3[C@@H](c3ccc(N(C)C)cc3)C[C@@]21C |  | 13.3 µM (active) and 25.1 µM (active)

Assay: CCTE_Mundy_HCI_Cortical_Synap_Neur_Matur_CellBodySpotCount: CCTE's Synaptogenesis and Neurite Maturation Assay in rat cortical cells for Cell Body Spot Count, Mundy Lab (AID 2284223)
Conditions: not given
In short: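 Chemicals were applied to AraC-treated rat primary cortical cells at DIV 7 and measured at DIV 12. Fixed cells were labelled for MAP2, synaptophysin and nuclei, and high-content imaging gave cell body synaptophysin spot counts per neuron relative to DMSO.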

Row | Structure (SMILES) | outcome | AC50
11 | CC1=C(/C=C/C(C)=C/C=C/C(C)=C/C(=O)O)C(C)(C)CCC1 | inactive | 
12 | CN1CCC[C@H]1c1cccnc1 | inactive | 
13 | CC#C[C@]1(O)CC[C@H]2[C@@H]3CCC4=CC(=O)CCC4=C3[C@@H](c3ccc(N(C)C)cc3)C[C@@]21C |  | 16.7 µM (active) and 24.8 µM (active)

Assay: CCTE_Mundy_HCI_hNP1_Pro_ResponderAvgInten: CCTE's Proliferation Assay in human neuroprogenitor cells, Mundy Lab (AID 2284224; active = hit-call score of the fitted dose curve at least 0.9, where 1 is the maximum)
Conditions: not given
Protocol: CCTE_Mundy_HCI_hNP1_Pro is a multiplexed, cell-based-readout assay that uses neural stem cells derived from a neuroepithelial cell lineage of WA09 embryonic cells with measurements taken at 26.25 hours after chemical dosing in a microplate: 96-well plate.CCTE_Mundy_HCI_hNP1_Pro_ResponderAvgInten is one of three components of the CCTE_Mundy_HCI_hNP1_Pro assay. It measures proliferation related to percentage of BrdU positive cells using High Content Imaging of fluorescently labelled markers.Data from the assay component CCTE_Mundy_HCI_hNP1_Pro_ResponderAvgInten was analyzed at the endpoint CCTE_Mundy_HCI_hNP1_Pro_ResponderAvgInten in the positive analysis fitting direction relative to DMSO as the negative control and baseline of activity. Using a type of growth reporter, loss -of-signal activity can be used to understand viability effects.
Human neural progenitor cells (hNP1) were obtained as cryopreserved cells from ArunA Biomedical, Athens Georgia. Cells are plated on pre-coated poly-L-ornithine/laminin clear bottom and opaque 96 well plates (day 0). Plates are placed in a 37 °C, 5% CO2 incubator for 40 to 44 hours at which time plates are removed from the incubator and 10 uL of a freshly made chemical solution is added to each well. Twenty hours after the addition of the chemicals, the clear plates are removed from the incubator and 11 uL of a BrdU solution is added to each well. The plates are returned to the incubator for four hours. After four hours, the plates are fixed with a 4% paraformaldehyde solution.

Row | Structure (SMILES) | outcome | AC50
14 | C=C(C)C(=O)OCCC(F)(F)C(F)(F)C(F)(F)C(F)(F)C(F)(F)C(F)(F)F | inactive | 
15 | OCCC(F)(F)C(F)(F)C(F)(F)C(F)(F)C(F)(F)C(F)(F)C(F)(F)C(F)(F)F | inactive | 
16 | CC#C[C@]1(O)CC[C@H]2[C@@H]3CCC4=CC(=O)CCC4=C3[C@@H](c3ccc(N(C)C)cc3)C[C@@]21C |  | 18 µM (active) and 23.2 µM (active)

Assay: BSK_BT_PBMCCytotoxicity: PBMC Cytotoxicity Assessment in the BioMAP Diversity Plus: BT Assay (AID 2284225);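 also: PBMC viability measured by Alamar Blue dye reduction fluorescence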
Conditions: primary human B cells with PBMC
In short: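 PBMC (75,000/well) pretreated with compound 1 h, then activated with SEB and TSST-1 (20 ng/mL each final), incubated 90 h; Alamar Blue added 6 h, fluorescence read at 546/580 nm. Fitted relative to DMSO.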

Row | Structure (SMILES) | outcome | AC50
17 | C=C(C)C(=O)OCCC(F)(F)C(F)(F)C(F)(F)C(F)(F)C(F)(F)C(F)(F)F | inactive | 
18 | FC(F)(I)C(F)(F)C(F)(F)C(F)(F)C(F)(F)C(F)(F)I |  | 25.6 µM (active) [middle of 5 runs]
19 | CCCCCCCCCCCCCC[N+](C)(C)C |  | 11.5 µM (active)
20 | NCC(F)(F)C(F)(F)C(F)(F)C(F)(F)C(F)(F)C(F)(F)C(F)(F)F | inactive | 
21 | OCCC(F)(F)C(F)(F)C(F)(F)C(F)(F)C(F)(F)C(F)(F)C(F)(F)C(F)(F)F |  | 43.4 µM (active) and 40.7 µM (active)
22 | OCCC(F)(F)C(F)(F)C(F)(F)C(F)(F)C(F)(F)C(F)(F)F | inactive | 30 µM (active)
23 | C[C@@H]1C[C@H]2[C@@H]3CCC4=CC(=O)C=C[C@]4(C)[C@@]3(F)[C@@H](O)C[C@]2(C)[C@@]1(O)C(=O)COP(=O)(O)O | inactive | 0.485 µM (active)
